Measured values published in PubChem BioAssay (EPA / NIEHS).
Several values for one entry are separate records, joined by “and”; a condition that tells them apart may be missing. Identical values can stand only once. Results filed as inconclusive are left out. A structure can be active in one record and inactive in another. Activity calls are given as the source filed them. The calls were made as follows, unless noted: active = hit-call score of the fitted dose curve at least 0.9, where 1 is the maximum; inactive = score below 0.9.

Tests used:
[1] = ATG_TCF_b_cat_CIS: Attagene CIS-FACTORIAL HepG2 Assay for human T-Cell-Factor with beta-catenin (TCF/b-cat) (AID 2282965); conditions: HepG2 TCF/beta-catenin cis-reporter transcription, actives raise or lower the signal
Outline: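 HepG2 cells transiently transfected with cis-promoter-driven multiplexed reporter units; reporter mRNA measured 24 h after dosing by RT-PCR, FAM labelling, HpaI digestion and capillary electrophoresis. Bidirectional fitting relative to DMSO baseline.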

[2] = ATG_TAL_CIS: Attagene CIS-FACTORIAL HepG2 Assay for human TAL Basal Promoter (AID 2282966); conditions: HepG2 Attagene cis-factorial TAL promoter reporter; actives raise or lower the signal;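 also: background control endpoint measuring basal TAL promoter reporter mRNA not a specific factor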
Outline: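 Background-control endpoint: basal TAL promoter reporter transcripts in transiently transfected HepG2, measured 24 h after dosing. Read-out by RT-PCR with fluorescent primer extension and capillary electrophoresis; gain or loss of signal fitted relative to DMSO.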

[3] = ATG_TGFb_CIS: Attagene CIS-FACTORIAL HepG2 Assay for human Transforming Growth Factor (TGF) (AID 2282967); conditions: HepG2 Attagene CIS TGFb reporter, mRNA transcription; actives raise or lower the signal
Outline: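 Bidirectional fitting relative to DMSO gave the endpoint. Underlying data: reporter mRNA from HepG2 cells carrying transiently transfected cis-regulated reporter constructs, harvested 24 h after dosing and analyzed by RT-PCR and capillary electrophoresis.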

[4] = ATG_VDRE_CIS: Attagene CIS-FACTORIAL HepG2 Assay for human Vitamin D Receptor Element (VDRE) (AID 2282968); conditions: HepG2 VDRE cis-reporter transcription, actives raise or lower the signal
Outline: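 Transient MRTU transfection of HepG2, 24 h compound exposure. Readout: reporter transcripts via RT-PCR and capillary electrophoresis, fluorescence. Bidirectional fit vs DMSO.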

[5] = molecular target: Nuclear receptor subfamily 1 group I member 3 (Homo sapiens) (UniProt Q14994); assay: ATG_CAR_TRANS: Attagene TRANS-FACTORIAL HepG2 Assay for human Constitutive Androstane Receptor (CAR) (AID 2282969; active = hit-call score of the fitted dose curve at least 0.9, where 1 is the maximum;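 also: activators raise reporter mRNA above DMSO so AC50 marks induction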); conditions: HepG2 Attagene TRANS-FACTORIAL CAR reporter
Outline: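 Transiently transfected HepG2, multiplex TRANS reporters (CAR-Gal4 chimera driving GAL4-UAS reporter). 24 h dosing. Readout: reporter transcript by RT-PCR + capillary electrophoresis, fluorescence intensity; positive direction vs DMSO.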

[6] = molecular target: Estrogen receptor (Homo sapiens) (UniProt P03372); assay: ATG_ERa_TRANS: Attagene TRANS-FACTORIAL HepG2 Assay for human Estrogen Receptor alpha (ERa) (AID 2282970; active = hit-call score of the fitted dose curve at least 0.9, where 1 is the maximum); conditions: HepG2 Attagene TRANS ERa GAL4 reporter, mRNA
Outline: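 Reporter transcripts were measured 24 h after dosing by RT-PCR with fluorescent primer extension and capillary electrophoresis. The system is transiently transfected HepG2 expressing exogenous NR-Gal4 chimeras driving GAL4-UAS reporters; DMSO is the baseline.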

[7] = molecular target: X-box-binding protein 1 (Homo sapiens) (UniProt P17861); assay: ATG_Xbp1_CIS: Attagene CIS-FACTORIAL HepG2 Assay for human X-box Binding Protein 1 (XBP1) (AID 2282972); conditions: HepG2 XBP1 cis-element reporter, Attagene multiplex; actives raise or lower the signal
Outline: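 Changes in reporter transcript abundance, read by RT-PCR and capillary electrophoresis, reflect endogenous transcription factor activity. Transfected HepG2 cells received compound for 24 hours; DMSO defined baseline for bidirectional analysis.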

[8] = ATG_M_19_TRANS: Attagene TRANS-FACTORIAL HepG2 Assay for M19 Transcription Factor (Internal Marker) (AID 2282974; active = hit-call score of the fitted dose curve at least 0.9, where 1 is the maximum); conditions: HepG2 Attagene TRANS-FACTORIAL M19 internal marker reporter
Outline: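 HepG2 cells transiently transfected with multiple GAL4-UAS reporter transcription units were exposed to chemicals for 24 h. Reporter mRNA was read by RT-PCR, 6-FAM primer extension, HpaI digestion and capillary electrophoresis; gain of signal fitted relative to DMSO.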

[9] = molecular target: Steroid hormone receptor ERR1 (Homo sapiens) (UniProt P11474); assay: ATG_ERRa_TRANS: Attagene TRANS-FACTORIAL HepG2 Assay for human Estrogen-Related Receptor alpha (ERRa) (AID 2282971; active = hit-call score of the fitted dose curve at least 0.9, where 1 is the maximum); conditions: HepG2 Attagene TRANS reporter, ERRa transactivation
Outline: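 Reporter transcripts from ERRa-Gal4 chimera activity measured in transiently transfected human HepG2 cells 24 hours after dosing, using RT-PCR with 6-FAM primer extension, HpaI digestion and capillary electrophoresis; DMSO is baseline.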

[10] = molecular target: Androgen receptor (Homo sapiens) (UniProt P10275); assay: ATG_AR_TRANS: Attagene TRANS-FACTORIAL HepG2 Assay for human Androgen Receptor (AR) (AID 2282973; active = hit-call score of the fitted dose curve at least 0.9, where 1 is the maximum); conditions: HepG2 Attagene TRANS-FACTORIAL AR reporter transcription
Outline: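 Transcriptional activity of an exogenous AR–Gal4 fusion read as GAL4-UAS reporter transcript levels in transfected human HepG2 cells after 24 h dosing. Detection via RT-PCR, 6-FAM labelling, HpaI digest and capillary electrophoresis; increase over DMSO baseline.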

Measured: AC50

Estrogen receptor (Homo sapiens), sequence (P03372 whole entry, looked up, the tested form may be a part): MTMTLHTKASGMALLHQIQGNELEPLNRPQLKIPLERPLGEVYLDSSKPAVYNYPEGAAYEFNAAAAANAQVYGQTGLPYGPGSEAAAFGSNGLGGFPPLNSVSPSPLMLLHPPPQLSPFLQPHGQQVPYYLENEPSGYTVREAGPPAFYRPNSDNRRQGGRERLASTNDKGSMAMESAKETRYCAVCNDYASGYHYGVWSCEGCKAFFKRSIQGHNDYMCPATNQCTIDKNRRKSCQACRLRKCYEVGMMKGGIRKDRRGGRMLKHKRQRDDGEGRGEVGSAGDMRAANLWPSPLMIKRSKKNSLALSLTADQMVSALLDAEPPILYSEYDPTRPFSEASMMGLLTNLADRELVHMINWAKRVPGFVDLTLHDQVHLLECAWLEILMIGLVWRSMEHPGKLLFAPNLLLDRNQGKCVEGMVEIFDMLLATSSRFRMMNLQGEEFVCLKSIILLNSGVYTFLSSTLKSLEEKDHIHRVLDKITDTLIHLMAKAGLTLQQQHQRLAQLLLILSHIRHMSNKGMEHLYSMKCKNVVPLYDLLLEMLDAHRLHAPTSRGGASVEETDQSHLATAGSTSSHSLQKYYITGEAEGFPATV
Steroid hormone receptor ERR1 (Homo sapiens), sequence (P11474 whole entry, looked up, the tested form may be a part): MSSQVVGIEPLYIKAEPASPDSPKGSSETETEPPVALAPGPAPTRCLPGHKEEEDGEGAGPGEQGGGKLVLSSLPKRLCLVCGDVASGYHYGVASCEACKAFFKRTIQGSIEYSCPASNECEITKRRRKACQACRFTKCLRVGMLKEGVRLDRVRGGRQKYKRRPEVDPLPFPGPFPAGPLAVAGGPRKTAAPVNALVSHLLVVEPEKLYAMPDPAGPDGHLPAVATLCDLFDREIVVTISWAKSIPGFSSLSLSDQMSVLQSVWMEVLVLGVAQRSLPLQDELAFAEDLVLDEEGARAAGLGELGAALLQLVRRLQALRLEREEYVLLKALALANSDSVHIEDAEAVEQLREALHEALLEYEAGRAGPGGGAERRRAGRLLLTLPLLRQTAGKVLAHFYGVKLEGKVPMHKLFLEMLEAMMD
X-box-binding protein 1 (Homo sapiens), sequence (P17861 whole entry, looked up): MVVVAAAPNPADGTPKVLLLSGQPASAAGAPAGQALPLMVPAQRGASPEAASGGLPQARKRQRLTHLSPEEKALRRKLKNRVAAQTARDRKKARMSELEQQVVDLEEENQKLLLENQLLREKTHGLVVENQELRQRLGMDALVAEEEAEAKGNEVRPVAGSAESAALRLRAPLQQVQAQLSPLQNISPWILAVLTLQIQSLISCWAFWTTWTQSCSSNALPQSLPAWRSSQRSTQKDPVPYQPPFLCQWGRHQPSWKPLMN
Nuclear receptor subfamily 1 group I member 3 (Homo sapiens), sequence (Q14994 whole entry, looked up, the tested form may be a part): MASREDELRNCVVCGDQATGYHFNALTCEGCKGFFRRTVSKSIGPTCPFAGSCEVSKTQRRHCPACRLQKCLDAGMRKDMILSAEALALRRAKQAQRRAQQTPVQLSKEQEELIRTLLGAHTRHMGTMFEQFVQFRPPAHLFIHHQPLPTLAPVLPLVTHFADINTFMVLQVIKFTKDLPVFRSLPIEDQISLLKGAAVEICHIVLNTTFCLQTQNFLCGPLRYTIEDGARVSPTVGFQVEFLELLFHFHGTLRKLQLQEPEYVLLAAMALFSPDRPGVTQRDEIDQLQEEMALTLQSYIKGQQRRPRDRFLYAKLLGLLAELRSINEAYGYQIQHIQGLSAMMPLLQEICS
Androgen receptor (Homo sapiens), sequence (P10275 whole entry, looked up, the tested form may be a part): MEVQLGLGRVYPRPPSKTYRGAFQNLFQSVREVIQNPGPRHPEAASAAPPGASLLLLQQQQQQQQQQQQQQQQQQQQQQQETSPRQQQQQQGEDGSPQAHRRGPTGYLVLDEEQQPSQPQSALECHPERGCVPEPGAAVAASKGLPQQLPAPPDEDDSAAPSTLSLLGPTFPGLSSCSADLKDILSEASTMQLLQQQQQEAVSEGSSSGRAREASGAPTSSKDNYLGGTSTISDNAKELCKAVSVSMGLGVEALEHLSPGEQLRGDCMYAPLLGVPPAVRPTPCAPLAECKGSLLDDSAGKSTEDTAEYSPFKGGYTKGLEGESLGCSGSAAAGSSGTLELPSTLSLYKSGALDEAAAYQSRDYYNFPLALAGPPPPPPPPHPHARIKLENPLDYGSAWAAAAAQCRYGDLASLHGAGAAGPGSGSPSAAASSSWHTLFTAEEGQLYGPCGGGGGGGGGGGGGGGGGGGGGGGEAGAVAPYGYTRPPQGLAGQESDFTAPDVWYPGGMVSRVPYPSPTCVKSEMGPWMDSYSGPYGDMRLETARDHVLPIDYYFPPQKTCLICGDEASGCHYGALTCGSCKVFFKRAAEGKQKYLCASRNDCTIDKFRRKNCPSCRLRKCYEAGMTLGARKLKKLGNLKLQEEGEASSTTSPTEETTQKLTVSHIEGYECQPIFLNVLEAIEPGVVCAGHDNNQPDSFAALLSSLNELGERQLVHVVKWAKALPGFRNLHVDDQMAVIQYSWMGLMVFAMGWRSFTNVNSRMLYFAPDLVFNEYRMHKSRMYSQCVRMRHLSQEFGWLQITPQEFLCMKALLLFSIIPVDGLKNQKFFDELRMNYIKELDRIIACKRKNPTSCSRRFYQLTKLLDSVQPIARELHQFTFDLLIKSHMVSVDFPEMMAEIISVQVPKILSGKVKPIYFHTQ

CCCCC(CC)COC(=O)c1ccccc1C(=O)OCC(CC)CCCC (centres undefined)
inactive: [1] | [2] | [3] | [4] | [5] | [6] | [7] | [8]

COC(=O)C=C(C)OP(=O)(OC)OC
inactive: [1] | [2] | [3] | [4] | [5] | [6] | [9] | [8]

CCCC1COC(Cn2cncn2)(c2ccc(Cl)cc2Cl)O1 (centres undefined)
inactive: [1] | [2] | [3] | [4] | [5] | [7] | [10] | [8]
active: [4] 7.99 µM

C=CCC1=C(C)C(OC(=O)C2C(C=C(C)C)C2(C)C)CC1=O (centres undefined)
active: [1] 48.8 µM [middle of 5 runs] | [2] 105 µM | [3] 178 µM | [6] 26.8 µM
inactive: [1] | [2] | [3] | [4] | [5] | [6] | [9] | [8]

CCOC(=O)CC(SP(=S)(OC)OC)C(=O)OCC (centres undefined)
active: [2] 0.00921 µM | [4] 20.2 µM and 29.4 µM | [6] 68 µM and 32.4 µM | [7] 100 µM
inactive: [1] | [2] | [3] | [5] | [7] | [10] | [8]

COP(=S)(OC)Oc1nc(Cl)c(Cl)cc1Cl
active: [4] 27.8 µM | [6] 33.1 µM
inactive: [1] | [2] | [3] | [5] | [9] | [8]

CCCCNC(=O)n1c(NC(=O)OC)nc2ccccc21
inactive: [1] | [2] | [3] | [4] | [5] | [6]

COC(=O)c1ccccc1C(=O)OC
inactive: [1] | [2] | [3] | [4] | [5] | [6] | [9] | [7] | [8]

CCOP(=S)(OCC)SCn1c(=O)oc2cc(Cl)ccc21
inactive: [1] | [2] | [3] | [5] | [7] | [8]
active: [4] 13.8 µM | [6] 29.9 µM

CC(C)(C)c1ccc(CSc2cnn(C(C)(C)C)c(=O)c2Cl)cc1
inactive: [1] | [2] | [3] | [5] | [9]
active: [4] 0.574 µM | [6] 26.5 µM

CCc1nn(C)c(C(=O)NCc2ccc(C(C)(C)C)cc2)c1Cl
active: [4] 1.91 µM
inactive: [1] | [2] | [3] | [5] | [6] | [9]

CCOC(=O)C(Cl)Cc1cc(-n2nc(C)n(C(F)F)c2=O)c(F)cc1Cl (centres undefined)
inactive: [1] | [2] | [3] | [4] | [5] | [6] | [7]

CON(C)C(=O)Nc1ccc(Cl)c(Cl)c1
active: [4] 28.7 µM and 35.7 µM and 23.4 µM
inactive: [1] | [2] | [3] | [4] | [5] | [6] | [9] | [8]

CCCCNC(=O)OCC#CI
active: [1] 26.8 µM | [3] 25.4 µM | [4] 37 µM | [6] 25.4 µM
inactive: [1] | [2] | [3] | [4] | [5] | [6] | [9]

C=CCC1=C(C)[C@@H](OC(=O)[C@@H]2[C@@H](C=C(C)C)C2(C)C)CC1=O
inactive: [1] | [2] | [3] | [5] | [6] | [9]
active: [4] 6.05 µM

OC(c1ccc(Cl)cc1)(c1cncnc1)c1ccccc1Cl (centres undefined)
inactive: [1] | [2] | [3] | [4] | [5] | [6] | [9] | [8]
active: [4] 50 µM | [6] 3.2 µM

CC(C)C1(C)N=C(c2nc3ccccc3cc2C(=O)O)NC1=O (centres undefined)
inactive: [1] | [2] | [3] | [4] | [5] | [6] | [9]

Oc1ccccc1-c1ccccc1
inactive: [1] | [2] | [3] | [4] | [5] | [8]
active: [3] 87.5 µM | [4] 38.4 µM | [6] 31.1 µM and 27.8 µM

CNC(=S)S
active: [1] 168 µM
inactive: [1] | [2] | [3] | [4] | [5]

COc1nc(C)nc(NC(=O)NS(=O)(=O)c2ccccc2Cl)n1
inactive: [1] | [2] | [3] | [4] | [5] | [6] | [7] | [8]

N#Cc1nn(-c2c(Cl)cc(C(F)(F)F)cc2Cl)c(N)c1S(=O)C(F)(F)F (centres undefined)
inactive: [1] | [2] | [3] | [4] | [5] | [6] | [9] | [10] | [8]
active: [4] 15.4 µM | [6] 11.8 µM

CCCCOC(=O)c1ccccc1C(=O)OCCCC
active: [3] 65.8 µM
inactive: [1] | [2] | [3] | [4] | [5] | [6] | [9] | [8]

COC(=O)N(OC)c1ccccc1COc1ccn(-c2ccc(Cl)cc2)n1
active: [4] 1.35 µM
inactive: [1] | [2] | [3] | [5] | [6] | [9]

CCCN(CCC)c1c([N+](=O)[O-])cc(S(N)(=O)=O)cc1[N+](=O)[O-]
active: [4] 915 nM and 1.14 µM
inactive: [1] | [2] | [3] | [4] | [5] | [6] | [9] | [7] | [8]
